# According to PubChem BioAssay (Tox21):
# Values without a mark were called inactive. Inconclusive results are not listed. Where a call stands in place of a potency, no number is given. The source made the active and inactive calls. Unless noted, the call rests on the fitted dose curve; in most records, active means well fitted curve in the direction sought with a large enough effect in the repeat runs; inconclusive means weak or mixed curves; inactive means no such curve, though single readings can be large; an effect the other way counts as inactive or inconclusive.
# Experiments:
# [1] = target: Progesterone receptor (Homo sapiens) (UniProt P06401); test: qHTS assay to identify small molecule agonists of the progesterone receptor (PR) signaling pathway (AID 1346784; calls by dose curve; further: nearly all actives have a fitted effect of over 30% in size)
# Sequence of Progesterone receptor (Homo sapiens) (P06401 whole entry, looked up): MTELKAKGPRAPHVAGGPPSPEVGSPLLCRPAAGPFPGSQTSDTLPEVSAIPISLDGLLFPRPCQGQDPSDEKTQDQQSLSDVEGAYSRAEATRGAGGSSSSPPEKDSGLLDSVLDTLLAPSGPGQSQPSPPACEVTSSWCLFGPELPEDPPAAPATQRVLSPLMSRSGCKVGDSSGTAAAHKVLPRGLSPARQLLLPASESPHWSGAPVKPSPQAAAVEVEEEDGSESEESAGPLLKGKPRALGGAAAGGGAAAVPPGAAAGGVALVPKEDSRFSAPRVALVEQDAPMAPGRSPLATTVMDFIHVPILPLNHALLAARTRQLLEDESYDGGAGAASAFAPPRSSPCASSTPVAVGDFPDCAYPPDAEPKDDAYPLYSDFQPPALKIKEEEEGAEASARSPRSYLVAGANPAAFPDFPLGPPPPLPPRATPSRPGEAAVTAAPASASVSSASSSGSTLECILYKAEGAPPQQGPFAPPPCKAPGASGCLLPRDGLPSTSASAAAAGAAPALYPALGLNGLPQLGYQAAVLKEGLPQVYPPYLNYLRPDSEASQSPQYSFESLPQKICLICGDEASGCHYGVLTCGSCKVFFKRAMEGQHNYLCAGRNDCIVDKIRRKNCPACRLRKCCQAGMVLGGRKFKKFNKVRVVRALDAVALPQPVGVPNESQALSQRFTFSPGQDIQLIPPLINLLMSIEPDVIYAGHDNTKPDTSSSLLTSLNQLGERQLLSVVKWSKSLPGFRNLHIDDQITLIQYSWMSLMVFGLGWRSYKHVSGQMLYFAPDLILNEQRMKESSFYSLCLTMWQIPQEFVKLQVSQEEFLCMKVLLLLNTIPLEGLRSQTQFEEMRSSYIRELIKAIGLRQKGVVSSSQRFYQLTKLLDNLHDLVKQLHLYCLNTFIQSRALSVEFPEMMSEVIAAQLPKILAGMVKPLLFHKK
# Method in brief: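 Reporter assay, GripTite PR-UAS-bla HEK 293T cells: 16 hr exposure to DMSO-dissolved compounds at 37C, 5% CO2, in steroid-depleted (2% charcoal-stripped FBS) medium; beta-lactamase measured by FRET fluorescence.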
# [2] = target: Progesterone receptor (Homo sapiens) (UniProt P06401); test: qHTS assay to identify small molecule antagonists of the progesterone receptor (PR) signaling pathway (AID 1346795; active means well fitted inhibition curve with a large enough effect in the signal ratio in the repeat runs, not every such curve was filed as active; the % refers to the signal ratio)
# Method in brief: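 Stimulus R5020 at 1 nM final; cells HEK293T PR-UAS-bla; medium with 2% charcoal-stripped FBS; compound exposure 16 hr at 37C, 5% CO2; detection by FRET beta-lactamase substrate, 2 hr, room temperature.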
# [3] = qHTS assay to identify small molecule antagonists of the progesterone receptor (PR) signaling pathway - cell viability counter screen (AID 1346798); further: series mostly up to about 92 µM; nearly all actives have a fitted effect of over 50% in size
# Method in brief: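 In the same plates used for the beta-lactamase readout, cell viability of compound- and R5020-treated PR-UAS-bla HEK293T cells (16 hr, 37C) was assessed by CellTiter-Glo luminescence.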
# [4] = qHTS assay to identify small molecule agonists of the progesterone receptor (PR) signaling pathway - cell viability counter screen (AID 1346799; calls by dose curve; further: nearly all actives have a fitted effect of over 45% in size)
# Method in brief: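 Multiplexed viability read: CellTiter-Glo luminescence, 30 min RT, following LiveBLAzer FRET measurement on PR-UAS-bla HEK293T cells exposed to compounds 16 hr.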
# [5] = qHTS assay to identify small molecule antagonists of the TGF-beta/Smad signaling pathway - cell viability counter screen (AID 1346824); further: nearly all actives have a fitted effect of over 50% in size
# Method in brief: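 SBE-bla HEK 293T cells were plated overnight at 37 C, then given compounds in DMSO plus TGF-beta1 (added as 0.25 ng/mL solution) for 5 hr. After the bla read, CellTiter-Glo was added to the same wells and luminescence read after 30 min at room temperature.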
# [6] = qHTS assay to identify small molecule agonists of the TGF-beta/Smad signaling pathway - cell viability counter screen (AID 1346829); further: top concentration of the series differs between compounds; nearly all actives have a fitted effect of over 45% in size
# Method in brief: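 After overnight seating at 37 C and 5% CO2, reporter cells got compounds for 5 hr and FRET substrate for 2 hr; cell viability then came from CellTiter-Glo luminescence.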
# [7] = qHTS assay to identify small molecule agonists of the TGF-beta/Smad signaling pathway (AID 1346859; active means well fitted activation curve with a large enough effect in the signal ratio in the repeat runs, not every such curve was filed as active; the % refers to the signal ratio; further: series mostly up to about 77 µM)
# Method in brief: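 Screening used HEK 293T SBE-bla cells at 4,000/well. Test agents: 5 hr, 37 C. Detection: FRET substrate, 2 hr RT, then excitation 405 nm with emissions at 460 and 530 nm.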
# [8] = target: Thyrotropin-releasing hormone receptor (Homo sapiens) (UniProt P34981); test: qHTS assay to identify small molecule antagonists of the thyrotropin-releasing hormone receptor (TRHR) signaling pathway (AID 1346877; active means well fitted inhibition curve with a large enough effect in the repeat runs, not every such curve was filed as active; further: series mostly up to about 51 µM)
# Sequence of Thyrotropin-releasing hormone receptor (Homo sapiens) (P34981 whole entry, looked up): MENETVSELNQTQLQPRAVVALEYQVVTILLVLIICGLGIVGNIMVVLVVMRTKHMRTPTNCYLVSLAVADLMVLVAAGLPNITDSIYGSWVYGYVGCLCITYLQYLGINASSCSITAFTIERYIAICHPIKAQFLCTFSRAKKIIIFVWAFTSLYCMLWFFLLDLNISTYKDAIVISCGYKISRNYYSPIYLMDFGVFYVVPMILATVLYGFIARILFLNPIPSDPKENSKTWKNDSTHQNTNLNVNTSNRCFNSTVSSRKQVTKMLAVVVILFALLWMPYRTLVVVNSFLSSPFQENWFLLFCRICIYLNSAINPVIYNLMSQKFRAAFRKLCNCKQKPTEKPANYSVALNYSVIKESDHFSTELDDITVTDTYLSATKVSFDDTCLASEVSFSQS
# Method in brief: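 TRHR-expressing HEK293 cells loaded with calcium dye for 2 h at 37 C; compounds pre-incubated 5 min at room temperature before TRH challenge at 1 nM final. Intracellular calcium fluorescence read kinetically for 3 min; 15 concentrations in triplicate.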
# [9] = target: Thyrotropin-releasing hormone receptor (Homo sapiens) (UniProt P34981); test: qHTS assay to identify small molecule agonists of the thyrotropin-releasing hormone receptor (TRHR) signaling pathway (AID 1346891; calls by dose curve; further: series mostly up to about 58 µM)
# Method in brief: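 Readout was intracellular calcium fluorescence in TRHR-Hek293 cells. Cells were incubated 18 h, dye-loaded 2 h at 37 °C, and treated with compound in agonist mode.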
# [10] = Human pregnane X receptor (PXR) small molecule agonists, qHTS cell viability counter screen (AID 1346977); further: nearly all actives have a fitted effect of over 50% in size
# Method in brief: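 In each well, the PXR reporter HepG2 line was checked for viability: CellTiter-Fluor reagent added 23hr post-dosing, fluorescence read after 1hr incubation at 37C.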
# [11] = Caspase-3/7 induction in HepG2 cells by small molecules, qHTS assay (AID 1346978); further: nearly all actives have a fitted effect of over 15% in size
# Method in brief: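 Wild-type HepG2 cells (2,000/well) were settled 5 h at 37 C, 5% CO2, then exposed to compounds in DMSO for 17 h. Caspase-3/7 activity was read by luminescence 30 min after adding Caspase-Glo 3/7 reagent at room temperature.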
# [12] = Caspase-3/7 induction in CHO-K1 cells by small molecules, qHTS cell viability counter screen (AID 1346979); further: nearly all actives have a fitted effect of over 35% in size
# Method in brief: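 Following a 5hr settling period, CHO-K1 cells at 1,500 per well received DMSO-dissolved compounds. Cell viability was quantified 16hr later by CellTiter-Fluor fluorescence, measured after 1hr with reagent at 37C.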
# [13] = Caspase-3/7 induction in CHO-K1 cells by small molecules, qHTS assay (AID 1346980); further: nearly all actives have a fitted effect of over 15% in size
# Method in brief: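 Wild-type cells were seeded at 1,500 per well and settled 5 hr at 37 C, 5% CO2, then exposed to DMSO-dissolved compounds for 17 hr. Caspase-Glo 3/7 reagent was added, and luminescence was read after 30min at room temperature.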
# [14] = Caspase-3/7 induction in HepG2 cells by small molecules, qHTS cell viability counter screen (AID 1346981); further: series mostly up to about 92 µM; nearly all actives have a fitted effect of over 30% in size
# Method in brief: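 Wild-type HepG2 cells, 2,000/well, settled 5 hr at 37 C, 5% CO2 before compound addition. Viability read by CellTiter-Fluor fluorescence, reagent added after 16 hr compound exposure, then 1 hr at 37C, in the same wells as the caspase read.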
# [15] = target: Nuclear receptor subfamily 1 group I member 2 (Homo sapiens) (UniProt O75469); test: Human pregnane X receptor (PXR) small molecule agonists, qHTS assay (AID 1346982); further: nearly all actives have a fitted effect of over 35% in size; further: potency means the concentration at half of the fitted maximal effect
# Sequence of Nuclear receptor subfamily 1 group I member 2 (Homo sapiens) (O75469 whole entry, looked up): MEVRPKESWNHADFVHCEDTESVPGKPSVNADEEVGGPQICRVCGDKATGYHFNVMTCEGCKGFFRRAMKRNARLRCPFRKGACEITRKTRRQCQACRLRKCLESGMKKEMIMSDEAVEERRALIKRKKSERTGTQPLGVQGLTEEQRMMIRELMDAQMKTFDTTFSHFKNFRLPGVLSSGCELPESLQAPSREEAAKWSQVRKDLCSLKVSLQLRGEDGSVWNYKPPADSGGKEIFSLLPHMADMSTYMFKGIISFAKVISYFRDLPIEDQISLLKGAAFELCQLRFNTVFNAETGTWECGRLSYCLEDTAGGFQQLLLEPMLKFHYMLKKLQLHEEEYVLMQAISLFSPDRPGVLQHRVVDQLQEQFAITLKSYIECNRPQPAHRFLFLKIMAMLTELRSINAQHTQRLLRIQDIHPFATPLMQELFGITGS
# Method in brief: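 PXR-Luc HepG2 reporter cells (CYP3A4-driven luciferase) in 5% charcoal-stripped FBS medium, plated 5 h before compound addition, then treated 24 h at 37C. Luciferase read by ONE-Glo luminescence after 30 min at room temperature.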
# [16] = target: Cytochrome P450 2D6 (Homo sapiens) (UniProt P10635); test: Cytochrome P450 Family 2 Subfamily D Member 6 (CYP2D6) small molecule antagonists: luciferase reporter qHTS assay (AID 1671196); further: nearly all actives have a fitted effect of over 50% in size; further: potency means the concentration at half of the fitted maximal effect
# Sequence of Cytochrome P450 2D6 (Homo sapiens) (P10635 whole entry, looked up): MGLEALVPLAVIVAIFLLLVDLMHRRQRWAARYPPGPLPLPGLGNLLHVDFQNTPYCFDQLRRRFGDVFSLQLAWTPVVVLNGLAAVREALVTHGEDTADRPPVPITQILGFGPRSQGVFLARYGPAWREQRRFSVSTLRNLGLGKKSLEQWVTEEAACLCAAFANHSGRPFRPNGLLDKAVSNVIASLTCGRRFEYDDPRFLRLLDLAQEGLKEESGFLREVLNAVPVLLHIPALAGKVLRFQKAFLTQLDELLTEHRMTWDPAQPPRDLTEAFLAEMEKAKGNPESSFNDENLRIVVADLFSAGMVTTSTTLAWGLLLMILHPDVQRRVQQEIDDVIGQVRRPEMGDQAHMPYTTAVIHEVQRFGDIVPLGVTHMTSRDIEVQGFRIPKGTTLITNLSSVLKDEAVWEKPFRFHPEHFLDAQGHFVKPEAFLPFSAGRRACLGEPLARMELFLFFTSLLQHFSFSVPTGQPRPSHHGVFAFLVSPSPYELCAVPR
# Method in brief: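 Cell-free P450-Glo system: CYP2D6 with proluciferin substrate was pre-incubated with compound for 10 min, then reacted with NADPH regeneration for 1 h at room temperature. Luciferin product was detected after 20 min, and data were reported as relative luminescence units.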
# [17] = target: Cytochrome P450 2C19 (Homo sapiens) (UniProt P33261); test: Cytochrome P450 Family 2 Subfamily C Member 19 (CYP2C19) small molecule antagonists: luciferase reporter qHTS assay (AID 1671197); further: nearly all actives have a fitted effect of over 65% in size; further: potency means the concentration at half of the fitted maximal effect
# Sequence of Cytochrome P450 2C19 (Homo sapiens) (P33261 whole entry, looked up): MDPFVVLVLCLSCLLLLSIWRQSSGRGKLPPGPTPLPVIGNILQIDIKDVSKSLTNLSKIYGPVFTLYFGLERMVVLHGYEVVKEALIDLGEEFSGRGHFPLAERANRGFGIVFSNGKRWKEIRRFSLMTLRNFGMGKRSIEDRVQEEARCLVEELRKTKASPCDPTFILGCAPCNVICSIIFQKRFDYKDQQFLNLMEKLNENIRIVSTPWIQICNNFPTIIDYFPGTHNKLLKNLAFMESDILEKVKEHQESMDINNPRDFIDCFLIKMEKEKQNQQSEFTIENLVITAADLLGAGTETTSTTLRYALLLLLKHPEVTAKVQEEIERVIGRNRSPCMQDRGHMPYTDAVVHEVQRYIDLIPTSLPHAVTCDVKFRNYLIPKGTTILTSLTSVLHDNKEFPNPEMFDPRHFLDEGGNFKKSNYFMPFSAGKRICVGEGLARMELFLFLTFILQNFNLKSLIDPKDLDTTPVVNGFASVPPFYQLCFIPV
# Method in brief: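 Inhibition of CYP2C19 was scored from loss of luminescence in a P450-Glo proluciferin substrate assay, NADPH-started and run 1 h at 37C, with ketoconazole as positive control.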
# [18] = target: Nuclear receptor subfamily 1 group I member 2 (Rattus norvegicus) (UniProt Q9R1A7); test: Rat pregnane X receptor (rPXR) activation by small molecules, qHTS assay (AID 1346983); details: rPXR luciferase reporter cells, One-Glo luminescence, 24 h; max activation: hits give high values; further: nearly all actives have a fitted effect of over 20% in size
# Sequence of Nuclear receptor subfamily 1 group I member 2 (Rattus norvegicus) (Q9R1A7 whole entry, looked up): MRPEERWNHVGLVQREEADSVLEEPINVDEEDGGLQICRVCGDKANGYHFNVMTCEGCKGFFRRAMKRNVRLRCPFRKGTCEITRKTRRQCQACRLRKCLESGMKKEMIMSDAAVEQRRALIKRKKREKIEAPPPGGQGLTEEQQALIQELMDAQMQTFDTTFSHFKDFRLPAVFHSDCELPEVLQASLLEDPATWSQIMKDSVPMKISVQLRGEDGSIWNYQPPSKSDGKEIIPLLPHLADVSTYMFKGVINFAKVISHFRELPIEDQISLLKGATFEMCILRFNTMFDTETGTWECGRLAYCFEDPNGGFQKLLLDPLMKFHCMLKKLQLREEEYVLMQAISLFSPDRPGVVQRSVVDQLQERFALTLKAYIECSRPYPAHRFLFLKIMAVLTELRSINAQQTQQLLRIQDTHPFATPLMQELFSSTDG
# Method in brief: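 Cell-based rPXR luciferase reporter assay, 2,000 cells per well, rested 5hr at 37 C before compound addition in DMSO, then 24 hr at 37 C. One-Glo reagent was added and luminescence read after 30 min at room temperature.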
# [19] = target: Nuclear receptor subfamily 1 group I member 2 (Homo sapiens) (UniProt O75469); test: CYP3A4 induction through human pregnane X receptor (PXR) by small molecules, qHTS assay (AID 1346984); further: nearly all actives have a fitted effect of over 40% in size
# Method in brief: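 DPX-2 HepG2 cells carrying a PXR response element and CYP3A4-promoter luciferase construct, treated with compounds 24 hr at 37C. Then P450-Glo CYP3A4 Luciferin-IPA substrate (3uM final) for 3 hr at 37C, One-Glo added, luminescence read.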
# [20] = target: Nuclear receptor subfamily 1 group I member 2 (Homo sapiens) (UniProt O75469); test: Human pregnane X receptor (PXR) activation by small molecules, qHTS assay (AID 1346985); further: nearly all actives have a fitted effect of over 40% in size
# Method in brief: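 DPX-2 cells (HepG2 co-transfected with a PXR response element and a CYP3A4-promoter luciferase construct) were seeded at 2,000 per well, rested 5 hr at 37C, then exposed to DMSO-dissolved compounds for 24 hr. Activation was read as luciferase luminescence.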
SMILES,Potency [1],Potency [2],Potency [3],Potency [4],outcome [5],outcome [6],outcome [7],outcome [8],outcome [9],Potency [10],Potency [11],Potency [12],Potency [13],Potency [14],Potency [15],Potency [16],Potency [17],max activation [18] [%],Potency [19],Potency [20]
OCCCO,inactive,inactive,inactive,inactive,inactive,inactive,inactive,inactive,inactive,inactive,inactive,inactive,inactive,inactive,inactive,inactive,inactive,–,–,–
CCCCCCCCCCCCCCCCC(=O)O,inactive,inactive,inactive,inactive,inactive,inactive,inactive,inactive,inactive,inactive,inactive,inactive,inactive,inactive,inactive,inactive,inactive,–,–,–
C1CCN(CN2CCCCC2)CC1,inactive,inactive,inactive,inactive,inactive,inactive,inactive,inactive,inactive,inactive,inactive,inactive,inactive,inactive,inactive,7.1 µM (active),inactive,–,–,–
COC(=O)c1cc(Cl)ccc1[N+](=O)[O-],inactive,inactive,inactive,inactive,inactive,inactive,inactive,inactive,inactive,inactive,inactive,inactive,–,inactive,–,–,79.6 µM (active),–,–,–
CC(C)(C)NCC(O)COc1ccc(NC(=O)NC2CCCCC2)cc1 (configuration not stated),inactive,inactive,inactive,inactive,inactive,inactive,inactive,inactive,inactive,inactive,inactive,inactive,inactive,–,inactive,inactive,inactive,0.0743,inactive,–
C[C@@H](O)[C@H]1C(=O)N2C(C(=O)O)=C(S[C@@H]3CN[C@H](CNS(N)(=O)=O)C3)[C@H](C)[C@H]12,inactive,inactive,inactive,inactive,inactive,inactive,inactive,inactive,inactive,inactive,–,inactive,–,inactive,18.8 µM (active),inactive,9.77 µM (active),-2.11,inactive,inactive
Cc1c(N=C=O)cccc1N=C=O,inactive,inactive,inactive,inactive,inactive,inactive,inactive,inactive,inactive,inactive,inactive,inactive,inactive,inactive,inactive,inactive,72.4 µM (active),–,–,–
O=C1OC(=O)C2CC=CCC12 (configuration not stated),inactive,inactive,inactive,inactive,inactive,inactive,inactive,inactive,inactive,inactive,inactive,inactive,–,–,inactive,35.7 µM (active),80 µM (active),–,–,–
Nc1ncnc2c1ncn2[C@@H]1O[C@H](CO)[C@@H](O)[C@H]1O,inactive,inactive,inactive,inactive,inactive,inactive,inactive,inactive,inactive,inactive,–,inactive,inactive,inactive,–,–,–,–,–,–
CC(C)C/C=C(\C=O)c1ccccc1,inactive,inactive,inactive,inactive,inactive,inactive,inactive,inactive,inactive,inactive,inactive,–,inactive,–,30.6 µM (active),–,17.8 µM (active),–,–,–
CCCCCCCCCCCCSCCOCCO,inactive,inactive,inactive,inactive,inactive,inactive,inactive,inactive,inactive,inactive,inactive,inactive,inactive,inactive,–,inactive,–,-0.35,inactive,inactive
CC1(C)CC(O)CC(C)(C)N1[O],inactive,inactive,inactive,inactive,inactive,inactive,inactive,inactive,inactive,inactive,–,–,inactive,inactive,inactive,–,–,–,–,–
CCOc1ccccc1O,inactive,inactive,inactive,inactive,inactive,inactive,inactive,inactive,inactive,inactive,inactive,–,inactive,inactive,inactive,inactive,inactive,–,–,–
C[Si](C)(C)O[Si](C)(C)O[Si](C)(C)C,inactive,inactive,inactive,inactive,inactive,inactive,inactive,inactive,inactive,inactive,inactive,inactive,inactive,inactive,inactive,inactive,inactive,–,–,–
CCCOC(C)=O,inactive,inactive,inactive,inactive,inactive,inactive,inactive,inactive,inactive,inactive,inactive,–,–,–,inactive,–,inactive,–,–,–
C=C[Si]1(C)O[Si](C)(C=C)O[Si](C)(C=C)O[Si](C)(C=C)O1 (configuration not stated),inactive,inactive,inactive,inactive,inactive,inactive,inactive,inactive,inactive,inactive,inactive,inactive,inactive,–,–,inactive,63.3 µM (active),–,–,–
OCCc1ccncc1,inactive,inactive,inactive,inactive,inactive,inactive,inactive,inactive,inactive,inactive,inactive,inactive,inactive,inactive,inactive,–,–,–,–,–
